Where a name gives a salt, the structure may show the parent alone.
Tested on: Danio rerio larvae (5 dpf)
Assay: optomotor response to green moving lines, difference vs DMSO (percentage points (treated minus DMSO)); higher = more of the behaviour than the DMSO vehicle control
Conditions: 10 µM; exposure time: 3 h pre-incubation + 3 h imaging
Procedure: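 5-dpf wild-type zebrafish larvae were imaged in 96-well plates. They were treated with 190 Tocris FDA-approved drugs at 10 µM (1 µl/ml DMSO) for 3 h before and 3 h during imaging at 28.5 °C, 48 larvae per drug. Automated image analysis gave % time moving and optomotor responses. Values are drug group mean minus DMSO vehicle mean (n=844), in percentage points, for 10 behaviours.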

Row | Structure (SMILES) | optomotor response to green moving lines
1 | COc1ccc(Cl)cc1C(=O)NCCc1ccc(S(=O)(=O)NC(=O)NC2CCCCC2)cc1 [Glibenclamide] | 9.49
2 | CC[C@H](C)C(=O)O[C@H]1C[C@@H](C)C=C2C=C[C@H](C)[C@H](CC[C@@H]3C[C@@H](O)CC(=O)O3)[C@H]21 [Lovastatin] | -3.13
3 | Cc1ccsc1C(=CCCN1CCC[C@@H](C(=O)O)C1)c1sccc1C [Tiagabine hydrochloride] | 8.59
4 | O=C(Nc1c(Cl)cncc1Cl)c1ccc(OC(F)F)c(OCC2CC2)c1 [Roflumilast] | -11.7
5 | CC(C)(C)NC(=O)[C@@H]1C[C@@H]2CCCC[C@@H]2CN1C[C@@H](O)[C@H](Cc1ccccc1)NC(=O)[C@H](CC(N)=O)NC(=O)c1ccc2ccccc2n1 [Saquinavir mesylate] | -3.04
6 | CC1CNc2c(cccc2S(=O)(=O)N[C@@H](CCCNC(=N)N)C(=O)N2CC[C@@H](C)C[C@@H]2C(=O)O)C1 (stereo not given in full) [Argatroban] | -1.18
7 | CNCc1ccc(-c2[nH]c3cc(F)cc4c3c2CCNC4=O)cc1 [Rucaparib camsylate] | 1.55
8 | CC1=Nc2ccc(Cl)cc2S(=O)(=O)N1 [Diazoxide] | 7.27
9 | COc1ccc([C@@H]2Sc3ccccc3N(CCN(C)C)C(=O)[C@@H]2OC(C)=O)cc1 [Diltiazem hydrochloride] | -3.02
10 | Cc1cc2c(s1)Nc1ccccc1N=C2N1CCN(C)CC1 [Olanzapine] | 8.6
11 | O=C(NCC1CCCCN1)c1cc(OCC(F)(F)F)ccc1OCC(F)(F)F (stereo not given) [Flecainide acetate] | 18.1
12 | COC(c1ccccc1)(c1ccccc1)[C@H](Oc1nc(C)cc(C)n1)C(=O)O [Ambrisentan] | -4.71
13 | O=C1CCc2ccc(OCCCCN3CCN(c4cccc(Cl)c4Cl)CC3)cc2N1 [Aripiprazole] | -2.87
14 | CCc1ccc(CCOc2ccc(CC3SC(=O)NC3=O)cc2)nc1 (stereo not given) [Pioglitazone hydrochloride] | -7.6
15 | CN1CC(=O)N2[C@H](c3ccc4c(c3)OCO4)c3[nH]c4ccccc4c3C[C@@H]2C1=O [Tadalafil] | -0.909
16 | O=C(O)c1cc(/N=N/c2ccc(S(=O)(=O)Nc3ccccn3)cc2)ccc1O [Sulfasalazine] | 0.416
17 | CC(C)(C#N)c1cc(Cn2cncn2)cc(C(C)(C)C#N)c1 [Anastrozole] | -2.71
18 | CN(CCOc1ccc(NS(C)(=O)=O)cc1)CCc1ccc(NS(C)(=O)=O)cc1 [Dofetilide] | 0.112
19 | CN1CC2c3ccccc3Oc3ccc(Cl)cc3C2C1 (stereo not given) [Asenapine maleate] | -9.85
20 | CCC(C)(C)C(=O)O[C@H]1C[C@@H](C)C=C2C=C[C@H](C)[C@H](CC[C@@H]3C[C@@H](O)CC(=O)O3)[C@H]21 [Simvastatin] | 4.17

Row | Structure (SMILES) | optomotor response to green moving lines
21 | NC(=O)c1ncn([C@@H]2O[C@H](CO)[C@@H](O)[C@H]2O)n1 [Ribavirin] | -3.77
22 | COc1cc(Nc2c(C#N)cnc3cc(OCCCN4CCN(C)CC4)c(OC)cc23)c(Cl)cc1Cl [Bosutinib] | 2.65
23 | CN/C(=N\CCSCc1nc[nH]c1C)NC#N [Cimetidine] | 5.06
24 | COCCc1ccc(OCC(O)CNC(C)C)cc1 (stereo not given) [Metoprolol tartrate] | 0.682
25 | CN(C)C(=N)NC(=N)N [Metformin hydrochloride] | 7.37
26 | CC(C)OC(=O)C(C)(C)Oc1ccc(C(=O)c2ccc(Cl)cc2)cc1 [Fenofibrate] | 8.84
27 | NS(=O)(=O)Cc1noc2ccccc12 [Zonisamide] | 8.43
28 | OC(c1cc(C(F)(F)F)nc2c(C(F)(F)F)cccc12)C1CCCCN1 (stereo not given) [Mefloquine hydrochloride] | -0.307
29 | CC#C[C@]1(O)CC[C@H]2[C@@H]3CCC4=CC(=O)CCC4=C3[C@@H](c3ccc(N(C)C)cc3)C[C@@]21C [Mifepristone] | 11
30 | Cc1ccc(NC(=O)c2ccc(CN3CCN(C)CC3)cc2)cc1Nc1nccc(-c2cccnc2)n1 [Imatinib mesylate] | -13.4
31 | CCOc1ccccc1OCCN[C@H](C)Cc1ccc(OC)c(S(N)(=O)=O)c1 [Tamsulosin hydrochloride] | -11.6
32 | CC(=O)S[C@@H]1CC2=CC(=O)CC[C@]2(C)[C@H]2CC[C@@]3(C)[C@@H](CC[C@@]34CCC(=O)O4)[C@H]12 [Spironolactone] | 3.9
33 | OCc1cc(C(O)CNCCCCCCOCCCCc2ccccc2)ccc1O (stereo not given) [Salmeterol xinafoate] | -6.89
34 | Nc1ncn([C@H]2C[C@H](O)[C@@H](CO)O2)c(=O)n1 [Decitabine] | 0.0025
35 | COc1ccccc1OCCNCC(O)COc1cccc2[nH]c3ccccc3c12 (stereo not given) [Carvedilol] | -14.2
36 | CCOC(=O)C1=C(C)NC(C)=C(C(=O)OC)C1c1cccc(Cl)c1Cl (stereo not given) [Felodipine] | -6.01
37 | COc1ccc(C[C@@H](C)NC[C@H](O)c2ccc(O)c(NC=O)c2)cc1 [Arformoterol tartrate] | 0.317
38 | CNC(=O)c1ccccc1Sc1ccc2c(/C=C/c3ccccn3)n[nH]c2c1 [Axitinib] | 2.99
39 | COC(=O)C1=C(C)NC(C)=C(C(=O)OC(C)C)C1c1cccc2nonc12 (stereo not given) [Isradipine] | -1.42
40 | Clc1ccc2nsnc2c1NC1=NCCN1 [Tizanidine hydrochloride] | -0.817
